Assay results: the supplement of paper PMC11732987, “Enantioselective OTUD7B fragment discovery through chemoproteomics screening and high-throughput optimisation” (Communications Chemistry, 2025)

How the values were obtained:
Experiment in all cases: log2 ratio of Biotin-Ahx-Ub-VS probe labelling (fragment/DMSO); higher = less target engagement (more negative = stronger competition), active = hit call of the paper (q ≤ 0.05, log2 ratio ≤ -1)
Details in all cases: compound concentration: 200 uM; treatment time: 3 h
USP34 = USP34 (UniProt Q70CQ2)
Chain of USP34 (Q70CQ2 whole entry, the tested form may be a part): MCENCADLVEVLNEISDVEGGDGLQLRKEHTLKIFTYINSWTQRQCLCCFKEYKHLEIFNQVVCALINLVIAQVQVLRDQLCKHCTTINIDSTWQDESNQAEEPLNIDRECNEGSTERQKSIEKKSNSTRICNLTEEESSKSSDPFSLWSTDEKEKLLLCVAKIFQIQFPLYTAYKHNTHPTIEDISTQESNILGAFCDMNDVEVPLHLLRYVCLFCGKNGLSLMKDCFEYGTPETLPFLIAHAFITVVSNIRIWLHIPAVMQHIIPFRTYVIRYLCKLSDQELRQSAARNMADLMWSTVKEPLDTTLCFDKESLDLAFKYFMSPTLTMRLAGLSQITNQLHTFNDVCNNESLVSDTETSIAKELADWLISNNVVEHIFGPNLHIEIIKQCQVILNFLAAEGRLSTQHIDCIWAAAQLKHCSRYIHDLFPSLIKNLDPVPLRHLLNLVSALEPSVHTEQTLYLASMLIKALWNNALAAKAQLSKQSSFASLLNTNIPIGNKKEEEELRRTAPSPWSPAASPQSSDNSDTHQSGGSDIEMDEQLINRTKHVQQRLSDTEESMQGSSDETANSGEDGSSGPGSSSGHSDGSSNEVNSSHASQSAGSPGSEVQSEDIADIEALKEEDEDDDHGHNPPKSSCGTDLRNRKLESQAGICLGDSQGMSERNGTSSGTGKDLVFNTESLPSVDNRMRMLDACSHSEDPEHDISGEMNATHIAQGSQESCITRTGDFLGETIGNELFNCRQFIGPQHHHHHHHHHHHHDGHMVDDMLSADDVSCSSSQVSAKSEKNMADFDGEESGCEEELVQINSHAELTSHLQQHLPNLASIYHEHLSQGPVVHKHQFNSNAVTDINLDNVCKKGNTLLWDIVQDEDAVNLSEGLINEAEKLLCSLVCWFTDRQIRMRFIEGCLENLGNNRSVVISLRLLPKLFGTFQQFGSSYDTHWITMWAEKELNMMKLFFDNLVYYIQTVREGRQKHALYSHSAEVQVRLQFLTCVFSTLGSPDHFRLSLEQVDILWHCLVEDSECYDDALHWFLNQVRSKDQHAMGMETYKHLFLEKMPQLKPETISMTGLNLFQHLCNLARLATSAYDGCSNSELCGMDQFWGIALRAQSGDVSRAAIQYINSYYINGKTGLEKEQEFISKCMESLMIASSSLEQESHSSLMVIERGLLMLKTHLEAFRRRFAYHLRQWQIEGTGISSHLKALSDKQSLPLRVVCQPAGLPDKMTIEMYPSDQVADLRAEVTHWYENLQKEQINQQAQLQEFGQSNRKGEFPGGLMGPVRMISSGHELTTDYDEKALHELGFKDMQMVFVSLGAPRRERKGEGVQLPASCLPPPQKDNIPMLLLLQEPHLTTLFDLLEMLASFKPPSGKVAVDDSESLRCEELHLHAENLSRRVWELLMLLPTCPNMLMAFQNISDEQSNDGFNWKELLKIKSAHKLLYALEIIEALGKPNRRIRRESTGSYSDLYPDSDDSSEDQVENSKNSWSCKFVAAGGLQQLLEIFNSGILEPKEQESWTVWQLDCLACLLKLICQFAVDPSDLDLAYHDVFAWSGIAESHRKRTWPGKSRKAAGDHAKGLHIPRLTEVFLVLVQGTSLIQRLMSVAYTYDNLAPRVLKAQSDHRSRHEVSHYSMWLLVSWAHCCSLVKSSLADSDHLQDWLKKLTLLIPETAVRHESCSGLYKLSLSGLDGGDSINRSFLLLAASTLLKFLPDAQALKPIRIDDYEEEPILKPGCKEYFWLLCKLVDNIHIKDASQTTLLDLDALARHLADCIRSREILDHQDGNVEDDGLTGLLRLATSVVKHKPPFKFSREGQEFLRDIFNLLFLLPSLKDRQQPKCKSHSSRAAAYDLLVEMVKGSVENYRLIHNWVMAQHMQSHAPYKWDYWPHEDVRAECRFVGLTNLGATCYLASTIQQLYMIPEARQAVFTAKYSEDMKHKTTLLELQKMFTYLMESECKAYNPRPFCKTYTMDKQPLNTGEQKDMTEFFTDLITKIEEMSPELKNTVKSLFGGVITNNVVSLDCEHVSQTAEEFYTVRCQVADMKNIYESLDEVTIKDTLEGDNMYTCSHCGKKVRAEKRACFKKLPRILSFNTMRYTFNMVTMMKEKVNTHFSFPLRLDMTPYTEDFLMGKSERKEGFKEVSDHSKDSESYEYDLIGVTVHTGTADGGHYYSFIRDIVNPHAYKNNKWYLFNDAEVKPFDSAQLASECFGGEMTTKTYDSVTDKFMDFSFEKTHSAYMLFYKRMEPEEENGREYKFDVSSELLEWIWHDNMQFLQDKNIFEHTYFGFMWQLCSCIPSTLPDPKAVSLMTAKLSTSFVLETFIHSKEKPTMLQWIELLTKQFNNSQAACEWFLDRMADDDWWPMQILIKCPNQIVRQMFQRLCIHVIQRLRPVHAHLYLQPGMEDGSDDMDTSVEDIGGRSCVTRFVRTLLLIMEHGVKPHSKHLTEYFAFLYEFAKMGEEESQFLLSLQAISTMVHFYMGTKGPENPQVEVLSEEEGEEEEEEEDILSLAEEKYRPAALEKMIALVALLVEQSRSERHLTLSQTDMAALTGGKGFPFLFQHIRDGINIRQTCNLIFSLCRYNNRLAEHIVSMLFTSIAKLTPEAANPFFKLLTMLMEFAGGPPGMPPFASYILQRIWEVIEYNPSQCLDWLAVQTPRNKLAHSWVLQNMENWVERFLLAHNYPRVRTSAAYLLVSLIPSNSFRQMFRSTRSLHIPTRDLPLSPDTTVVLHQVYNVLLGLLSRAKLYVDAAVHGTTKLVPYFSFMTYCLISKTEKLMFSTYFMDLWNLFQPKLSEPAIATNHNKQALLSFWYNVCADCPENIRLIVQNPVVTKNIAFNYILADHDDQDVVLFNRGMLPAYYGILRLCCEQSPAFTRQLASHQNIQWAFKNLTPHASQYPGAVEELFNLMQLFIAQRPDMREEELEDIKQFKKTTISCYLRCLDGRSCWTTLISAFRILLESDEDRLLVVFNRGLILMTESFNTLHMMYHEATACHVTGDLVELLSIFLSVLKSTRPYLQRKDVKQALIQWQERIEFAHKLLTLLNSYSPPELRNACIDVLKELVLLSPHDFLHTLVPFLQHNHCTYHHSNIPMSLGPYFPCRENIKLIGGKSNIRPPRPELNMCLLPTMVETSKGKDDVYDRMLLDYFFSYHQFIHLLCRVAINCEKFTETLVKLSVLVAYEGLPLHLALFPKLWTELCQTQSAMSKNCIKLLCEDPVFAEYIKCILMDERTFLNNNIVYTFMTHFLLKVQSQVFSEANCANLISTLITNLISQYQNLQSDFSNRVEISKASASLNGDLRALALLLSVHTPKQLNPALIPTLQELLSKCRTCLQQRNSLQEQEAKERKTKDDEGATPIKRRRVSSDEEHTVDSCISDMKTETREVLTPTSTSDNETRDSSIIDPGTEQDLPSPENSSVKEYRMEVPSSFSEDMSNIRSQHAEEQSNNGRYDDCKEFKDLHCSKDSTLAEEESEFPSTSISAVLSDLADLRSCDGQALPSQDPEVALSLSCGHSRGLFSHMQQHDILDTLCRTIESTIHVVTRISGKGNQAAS
Method in brief: (§1)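 HEK293T lysate (495 µg per sample, in Tris/CHAPS/IGEPAL buffer with protease inhibitors) was exposed in triplicate for 3 h to fragment at 200 µM or to vehicle, then to Biotin-Ahx-Ub-VS at 0.5 µM final for 1 h. Labelled DUBs were enriched on NeutrAvidin, digested with LysC and trypsin, and analysed by diaPASEF LC-MS/MS. Spectronaut label-free quantities were normalised to the global median, and values are average log2 ratios of fragment over vehicle from an unpaired t-test. Only proteins with ≥2 unique peptides were used.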

USP36 = biological target: T1, USP36 (UniProt Q9P275)
T1 sequence (whole entry): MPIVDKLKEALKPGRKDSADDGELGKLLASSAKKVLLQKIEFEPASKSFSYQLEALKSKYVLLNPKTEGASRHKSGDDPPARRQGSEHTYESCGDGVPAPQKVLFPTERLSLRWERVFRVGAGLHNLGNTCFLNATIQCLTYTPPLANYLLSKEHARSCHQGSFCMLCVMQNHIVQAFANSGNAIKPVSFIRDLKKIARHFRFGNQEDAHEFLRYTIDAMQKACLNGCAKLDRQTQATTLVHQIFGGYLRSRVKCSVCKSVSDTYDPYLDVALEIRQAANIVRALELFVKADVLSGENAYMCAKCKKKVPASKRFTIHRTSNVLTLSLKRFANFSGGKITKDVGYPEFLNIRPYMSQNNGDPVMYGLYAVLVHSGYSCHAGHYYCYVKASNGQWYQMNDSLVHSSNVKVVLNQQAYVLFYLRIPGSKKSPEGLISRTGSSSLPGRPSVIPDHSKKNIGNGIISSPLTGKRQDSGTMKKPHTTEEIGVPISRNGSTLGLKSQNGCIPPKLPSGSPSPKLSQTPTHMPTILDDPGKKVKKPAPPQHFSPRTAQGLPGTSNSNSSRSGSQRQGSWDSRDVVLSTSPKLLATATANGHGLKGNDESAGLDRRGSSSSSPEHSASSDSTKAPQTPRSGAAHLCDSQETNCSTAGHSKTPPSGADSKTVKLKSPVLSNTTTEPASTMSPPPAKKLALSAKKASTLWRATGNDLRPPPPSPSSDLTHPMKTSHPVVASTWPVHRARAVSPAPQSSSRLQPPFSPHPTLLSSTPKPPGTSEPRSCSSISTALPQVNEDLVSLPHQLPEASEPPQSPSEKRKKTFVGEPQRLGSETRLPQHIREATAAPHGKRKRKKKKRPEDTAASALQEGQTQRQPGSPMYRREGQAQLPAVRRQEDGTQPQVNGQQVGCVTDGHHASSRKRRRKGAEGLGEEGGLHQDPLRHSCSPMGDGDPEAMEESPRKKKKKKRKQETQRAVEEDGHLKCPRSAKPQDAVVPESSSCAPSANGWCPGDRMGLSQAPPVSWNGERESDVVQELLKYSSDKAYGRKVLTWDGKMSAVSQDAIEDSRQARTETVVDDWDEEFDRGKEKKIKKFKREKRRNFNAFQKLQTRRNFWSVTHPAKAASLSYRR
Method in brief: as §1

USP38 = biological target: T2, USP38 (UniProt Q8NB14)
T2 sequence (whole entry): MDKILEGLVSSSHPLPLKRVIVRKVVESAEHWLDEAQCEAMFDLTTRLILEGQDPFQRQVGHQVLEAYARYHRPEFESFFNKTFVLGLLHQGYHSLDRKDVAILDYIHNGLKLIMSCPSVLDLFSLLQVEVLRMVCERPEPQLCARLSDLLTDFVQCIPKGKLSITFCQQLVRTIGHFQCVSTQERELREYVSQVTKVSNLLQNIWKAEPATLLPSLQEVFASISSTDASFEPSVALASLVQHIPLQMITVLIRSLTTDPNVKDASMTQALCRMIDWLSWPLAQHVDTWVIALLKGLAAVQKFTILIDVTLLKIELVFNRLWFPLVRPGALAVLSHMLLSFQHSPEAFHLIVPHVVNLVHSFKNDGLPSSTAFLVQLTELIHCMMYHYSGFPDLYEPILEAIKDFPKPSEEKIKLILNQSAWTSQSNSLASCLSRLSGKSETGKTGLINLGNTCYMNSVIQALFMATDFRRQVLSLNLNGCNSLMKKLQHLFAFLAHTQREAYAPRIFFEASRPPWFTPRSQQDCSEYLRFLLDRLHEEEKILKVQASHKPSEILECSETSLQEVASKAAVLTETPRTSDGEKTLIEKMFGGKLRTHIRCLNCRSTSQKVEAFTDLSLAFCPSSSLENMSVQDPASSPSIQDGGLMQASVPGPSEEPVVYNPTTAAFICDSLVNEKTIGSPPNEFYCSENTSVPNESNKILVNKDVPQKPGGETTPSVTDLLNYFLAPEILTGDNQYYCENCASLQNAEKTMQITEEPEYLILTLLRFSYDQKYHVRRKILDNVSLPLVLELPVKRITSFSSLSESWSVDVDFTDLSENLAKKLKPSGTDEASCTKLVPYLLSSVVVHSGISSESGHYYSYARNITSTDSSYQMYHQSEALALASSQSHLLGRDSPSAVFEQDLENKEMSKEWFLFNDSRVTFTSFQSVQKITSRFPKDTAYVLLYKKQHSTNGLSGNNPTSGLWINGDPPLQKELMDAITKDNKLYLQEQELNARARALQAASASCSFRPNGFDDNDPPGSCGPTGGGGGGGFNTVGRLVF
Method in brief: as §1

USP39 = biological target: T3, USP39 (UniProt Q53GS9)
T3 sequence (whole entry): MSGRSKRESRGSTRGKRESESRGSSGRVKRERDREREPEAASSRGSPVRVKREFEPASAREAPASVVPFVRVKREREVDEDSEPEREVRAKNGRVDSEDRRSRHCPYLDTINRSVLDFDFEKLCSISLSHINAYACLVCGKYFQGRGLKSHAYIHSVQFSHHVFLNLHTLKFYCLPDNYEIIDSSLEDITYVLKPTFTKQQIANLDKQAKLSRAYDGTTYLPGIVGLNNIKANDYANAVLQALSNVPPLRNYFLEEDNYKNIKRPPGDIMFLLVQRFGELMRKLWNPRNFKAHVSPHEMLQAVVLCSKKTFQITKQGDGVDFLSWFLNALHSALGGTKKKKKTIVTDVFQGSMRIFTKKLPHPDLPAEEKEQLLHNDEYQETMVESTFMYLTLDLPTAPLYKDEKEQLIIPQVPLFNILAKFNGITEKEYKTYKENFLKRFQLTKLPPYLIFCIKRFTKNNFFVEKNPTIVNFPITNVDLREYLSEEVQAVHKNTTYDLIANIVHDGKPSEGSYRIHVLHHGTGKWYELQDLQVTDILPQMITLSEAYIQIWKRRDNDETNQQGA
Method in brief: as §1

USP4 = biological target: T4, USP4 (UniProt Q13107)
T4 sequence (whole entry): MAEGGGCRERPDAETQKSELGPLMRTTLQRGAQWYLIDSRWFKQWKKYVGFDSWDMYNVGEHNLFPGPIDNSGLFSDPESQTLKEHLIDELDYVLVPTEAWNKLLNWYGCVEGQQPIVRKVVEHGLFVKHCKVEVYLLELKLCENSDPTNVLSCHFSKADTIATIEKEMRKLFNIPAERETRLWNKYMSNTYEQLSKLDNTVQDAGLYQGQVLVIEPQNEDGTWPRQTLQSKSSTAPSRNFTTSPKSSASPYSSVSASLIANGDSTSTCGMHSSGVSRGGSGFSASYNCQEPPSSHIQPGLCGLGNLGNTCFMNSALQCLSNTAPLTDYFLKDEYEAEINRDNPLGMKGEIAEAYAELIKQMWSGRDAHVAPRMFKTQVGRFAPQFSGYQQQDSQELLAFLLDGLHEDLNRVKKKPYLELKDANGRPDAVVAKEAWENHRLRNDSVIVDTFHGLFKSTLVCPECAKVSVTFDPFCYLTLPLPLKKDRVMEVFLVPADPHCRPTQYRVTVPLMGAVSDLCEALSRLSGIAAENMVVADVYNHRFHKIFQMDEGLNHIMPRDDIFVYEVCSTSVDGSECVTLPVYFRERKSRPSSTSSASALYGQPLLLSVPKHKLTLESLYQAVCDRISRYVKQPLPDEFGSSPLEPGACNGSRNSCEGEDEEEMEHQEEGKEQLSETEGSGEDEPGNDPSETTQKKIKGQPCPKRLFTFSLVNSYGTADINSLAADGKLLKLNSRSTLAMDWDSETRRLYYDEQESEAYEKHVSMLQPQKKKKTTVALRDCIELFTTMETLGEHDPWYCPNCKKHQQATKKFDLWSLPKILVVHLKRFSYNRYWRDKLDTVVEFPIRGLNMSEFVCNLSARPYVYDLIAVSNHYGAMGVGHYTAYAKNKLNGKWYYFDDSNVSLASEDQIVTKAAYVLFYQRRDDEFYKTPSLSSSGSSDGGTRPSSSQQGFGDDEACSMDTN
Method in brief: as §1

Measured: log2 ratio of Biotin-Ahx-Ub-VS probe labelling

O=C(CCl)N1CCCC1c1ccsc1 (stereo not given)
inactive: USP34 -0.191 | USP36 -0.111 | USP38 -0.0937 | USP39 -0.0825 | USP4 -0.821
